Only some compounds are listed: those with a hit (about 13% of all), similar ones and a draw of the others.
HCV inh: qHTS Assay for Inhibitors of Hepatitis C Virus (HCV) | 340,000 tested, 3.4% active | Huh7.5.1 HCVcc-Cre infection, luciferase reporter, 44 h | Potency, µM (highest dose often 41.8 µM), usual class: inhibitors
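Infectious HCV cell culture screen: compound-treated cells (1,000/well, pre-plated 4 h) are infected with HCVcc-Cre at roughly 0.5 moi and grown 44 h. Infection is quantified by luciferase signal after 15 min substrate incubation at room temperature.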
Pf growth 48h: Primary qHTS for delayed death inhibitors of the malarial parasite plastid, 48 hour incubation; Potency, µM (highest dose often 28.7 µM), actives largely listed as inhibitors; P. falciparum luciferase growth in erythrocytes, 48 h; 310,000 tested, 5.9% active
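Luminescence readout; reporter = integrated firefly luciferase in P. falciparum. RBC culture at 2% hematocrit, 0.1% parasitemia final, 37 C/5% CO2; decreased signal taken as growth inhibition.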
HCMV antiviral: qHTS Assay for inhibitors of the human cytomegalovirus (HCMV); HFF cells, HCMV-luciferase reporter, 72 h; hits give low values; activity change, negative = inhibition, % at 57.5 µM; 410,000 tested, 4.5% active; in the data active means activity change below about -60%; inconclusive means no clear call, values can overlap the other calls; inactive means above about -39%
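Compounds were evaluated in HFFs infected with an HCMV luciferase reporter virus (MOI 1 PFU/cell). Luciferase in lysates collected 72 h post infection served as the replication measure.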
Pf growth 96h: Primary qHTS for delayed death inhibitors of the malarial parasite plastid, 96 hour incubation. Potency, µM (doses to about 28.7 µM), most hits filed as inhibitors. 320,000 tested, 6.9% active. P. falciparum luciferase reporter growth, 96 h. AID 504834, 2011
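P. falciparum expressing integrated firefly luciferase, in erythrocytes at 2% hematocrit, 0.05% parasitemia, incubated with compounds 96 h at 37 C, 5% CO2. Growth inhibition read as loss of luminescence; two-generation exposure targets delayed-death apicoplast inhibitors.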
Each line names hits and unclear results; the compound was inactive in the other large screens. Unless noted, the call rests on the fitted dose curve; in most records, active means well fitted inhibition curve with a large enough effect; inconclusive means small, poorly fitted or top-dose-only effect, or another doubt; inactive means no such curve, though single readings can be large or run the other way.

CCOC(=O)[C@H]1[C@H]2COc3cc(OC)ccc3[C@@H]2N2C(=O)c3cc(F)c(F)cc3NC(=O)[C@@]12C	Pf growth 48h inconclusive, Pf growth 96h 13µM
c1ccc2c(NCCCN3CCOCC3)c3ccccc3nc2c1	Pf growth 48h inconclusive, HCMV antiviral -102, Pf growth 96h inconclusive (no result: HCV inh)
Cc1ccc(C2(C)NC(=O)N(CC(=O)NC(=O)NCCC(C)C)C2=O)cc1 (configuration not stated)	Pf growth 48h inconclusive
CCOc1ccccc1C1Nc2ccccc2-c2nnc(SCc3ccccc3)nc2O1 (configuration not stated)	none (no result: HCV inh, Pf growth 48h, Pf growth 96h)
CCCn1c(SCc2nc(-c3ccc(OC)cc3OC)no2)nnc1-c1ccc(Cl)cc1	none (no result: HCV inh, Pf growth 48h, Pf growth 96h)
COC(=O)c1ccc(OCC(O)CN2C(=O)c3ccccc3S2(=O)=O)cc1 (configuration not stated)	HCV inh 5µM, Pf growth 96h inconclusive
O=C1c2ccccc2S(=O)(=O)N1CC(O)COc1ccc(Br)cc1 (configuration not stated)	HCMV antiviral inconclusive
Cc1ccc(NS(=O)(=O)c2c(C(=O)N3CCOCC3)c(C)n(C)c2C)cc1C	none
Cc1ccc(C(=O)Nc2cc(Cl)ccc2Oc2ccccc2)cc1[N+](=O)[O-]	Pf growth 48h 13.1µM, Pf growth 96h inconclusive
CCOC(=O)C1(CCOc2ccccc2)CCN(Cc2ccc(O)c(OC)c2)CC1	Pf growth 48h 12µM
CC(C(=O)N1CCOCC1)(c1ccccc1)c1ccccc1	HCV inh inconclusive, Pf growth 48h inconclusive
COc1ccc(C(Nc2cc(C)ccn2)c2ccc3ccc(C)nc3c2O)cc1 (configuration not stated)	HCV inh inconclusive, Pf growth 48h inconclusive
CCOc1ccccc1NC(=O)NNS(=O)(=O)c1ccc([N+](=O)[O-])cc1	none
Cc1cccc(N2CCN(S(=O)(=O)c3cn(C)c(C)n3)CC2)c1C	none (no result: HCV inh, Pf growth 48h, Pf growth 96h)
CCCN(CCC)C(=O)CC(c1ccccc1)c1cc(Br)ccc1O (configuration not stated)	HCV inh inconclusive, Pf growth 48h 13µM (no result: Pf growth 96h)
CCc1ccc(NC(=O)CCCc2nc(-c3ccco3)no2)cc1	none (no result: HCV inh, Pf growth 48h, Pf growth 96h)
CCc1ccc(-n2c(N3CCN(c4cccc(Cl)c4)CC3)nc3ccccc3c2=O)cc1	none (no result: HCV inh, Pf growth 48h, Pf growth 96h)
Cc1ccccc1CN1C[C@@H]2C[C@@H](c3cn[nH]c3-c3ccccc3)N3CCC[C@@]23C1=O	HCV inh 13µM, Pf growth 48h 1.7µM, HCMV antiviral -66, Pf growth 96h inconclusive
O=C(Cn1cnc2c(nc3n2CCCCC3)c1=O)Nc1ccc(F)cc1	none (no result: HCV inh, Pf growth 48h, Pf growth 96h)
CC(C)C(CCNC(=O)CC(Cc1ccccc1)c1ccco1)c1ccco1 (configuration not stated)	Pf growth 48h inconclusive, Pf growth 96h 13µM
COCCNc1c2c(nc3c(-c4ccccc4)c(C)nn13)CCC2	Pf growth 48h inconclusive, Pf growth 96h inconclusive
NS(=O)(=O)c1ccc(NC(=O)Nc2ccc(C(F)(F)F)cc2)cc1	HCV inh inconclusive, Pf growth 48h inconclusive, HCMV antiviral -66, Pf growth 96h inconclusive
Nc1ccc2nn(-c3ccccc3)nc2c1	none
CC(=O)c1cc(C)ccc1OC(=O)CN1C(=O)c2ccccc2C1=O	none
CCCCOc1ccc(C(=O)NCc2nnnn2-c2ccc(C)c(C)c2)cc1	none (no result: HCV inh, Pf growth 48h, Pf growth 96h)
Cc1cccc(NS(=O)(=O)c2c(C(=O)N3CCCC3)c(C)n(C)c2C)c1	HCMV antiviral active
NC(=O)C1(NC(=O)[C@@H]2CC3(CC(c4cccc(NC(=O)[C@@H]5CCC(=O)N5)c4)=NO3)CN2C(=O)c2ccccc2)CC1 (some centres not stated)	none
CC(C)c1ccccc1NC(=O)COC(=O)c1ccc(Cl)c(S(=O)(=O)N2CCCCCC2)c1	none
CCOC(=O)c1c(C)oc2ncnc(N3CCN(c4ccccc4F)CC3)c12	none (no result: HCV inh, Pf growth 48h, Pf growth 96h)
CCC(=O)N1c2ccccc2CC1C(=O)NCc1ccc(N(C)C)cc1 (configuration not stated)	none (no result: HCV inh, Pf growth 48h, Pf growth 96h)
CC(=O)Nc1ccc(S(=O)(=O)N2CCC(c3nc4ccccc4[nH]3)CC2)cc1	Pf growth 48h 8.3µM (no result: HCMV antiviral, Pf growth 96h)
CCc1ccc(-n2nc(CO)c(C(=O)NCCCCc3ccccc3)n2)cc1	none (no result: HCV inh, Pf growth 48h, Pf growth 96h)
CCOC(=O)C1=C(C)NC(SC)=C(C#N)C1CC(C)C (configuration not stated)	HCV inh inconclusive, Pf growth 48h 1.7µM, Pf growth 96h inconclusive
O=C(NC1CCCC1)c1cc(S(=O)(=O)N2CCOCC2)c(Cl)cc1Cl	Pf growth 96h 4.7µM
OC(CNCc1ccc(F)cc1)(c1ccc(F)cc1)c1ccc(F)cc1	HCV inh inconclusive, Pf growth 48h inconclusive, Pf growth 96h 13µM
O=C(Nc1nnc(CC2=CCCCC2)s1)Nc1ccccc1F	none (no result: HCMV antiviral)
Cc1ccc(S(=O)(=O)Nc2cc(C(=O)N3CCC4(CC3)OCCO4)ccc2N2CCCCC2)cc1	Pf growth 48h inconclusive, HCMV antiviral inconclusive (no result: Pf growth 96h)
CCOC(=O)C1CCN(C(=O)c2ccc(NS(=O)(=O)c3ccc4[nH]c(=O)[nH]c4c3)cc2)CC1	none (no result: Pf growth 48h, Pf growth 96h)
COc1ccc(NC(=O)c2ccccc2SCc2ccccc2)cc1	HCMV antiviral -106 (no result: HCV inh, Pf growth 48h, Pf growth 96h)
CCCC(C)C(=O)Nc1ccc(Cl)cc1Cl (configuration not stated)	HCMV antiviral -78 (no result: Pf growth 48h)
Fc1ccccc1-c1nc(NCCCN2CCOCC2)c2ccccc2n1	Pf growth 48h inconclusive, Pf growth 96h inconclusive
COc1cc(C2Oc3cc(C4Oc5cc(O)cc(O)c5C(=O)C4O)ccc3OC2CO)ccc1O (configuration not stated)	HCV inh inconclusive, HCMV antiviral -67
COc1cccc2c1Oc1ncccc1N(C(=O)Nc1cccc(Cl)c1)C2	none (no result: HCV inh, Pf growth 48h, Pf growth 96h)
COc1cccc(CN2C(=O)C(C)N(C(=O)c3ccccc3)c3ccccc32)c1 (configuration not stated)	HCV inh inconclusive, Pf growth 48h inconclusive, HCMV antiviral -71, Pf growth 96h 10µM
CC(C)(C)c1ccc(C(=O)Nc2ccc(S(N)(=O)=O)cc2)cc1	HCV inh 22µM, Pf growth 48h inconclusive, Pf growth 96h inconclusive
COC(=O)c1nn(-c2ccc3c(c2)CCN3C(C)=O)cc1O	Pf growth 48h 1.3µM, HCMV antiviral inconclusive
CC[C@@H](O)C[C@H]1CCC[C@@]2(C[C@@H]3OC(=O)/C=C/[C@@](C)(O)[C@@H](O)[C@H](C)[C@@H](O)[C@H](OC4CCC(N(C)C)C(C)O4)[C@@H](O)[C@](C)(O)CCCCC/C=C/[C@@H]4CC(C)(C)O[C@@]4(O)C[C@H](O2)[C@H]3C)O1 (some centres not stated)	HCV inh inconclusive, HCMV antiviral -96.9 (no result: Pf growth 48h, Pf growth 96h)
Cc1ccc(-c2nc(CSCC(=O)N3CCN(c4ccccn4)CC3)c(C)o2)cc1	HCV inh inconclusive, HCMV antiviral inconclusive, Pf growth 96h 10µM (no result: Pf growth 48h)

Source: PubChem BioAssay (National Center for Advancing Translational Sciences (NCATS))
